# CD40 NFkB inh: CD40 pathway inhibition in BL2 cells | BL2 NF-kB luciferase reporter, CD40L-induced, 4 h | inhibition, % at 10 µM | 83,000 compounds, 0.94% hits;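 active = mean inhibition of at least 50% with a set share of replicates also reaching that level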;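 note: 0% = neutral control wells and 100% = IKK inhibitor VII at 50 µM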
# Active calls of the source: *; [ ] = remark or other dose. Many of the other results were omitted from the sample, so hits are more common in it than they were.
SMILES,CD40 NFkB inh
COc1ccc2cc3c(N)nn(C(=O)Cc4c[nH]c5ccccc45)c3nc2c1,77*
Cc1occc1C(=O)Nc1ccc(OCc2ccccc2)cc1,-64
Cc1cnc2c(N)cc(C)c(C)c2c1,90*
CC1CCN(C(C)C(=O)Nc2ccc(S(=O)(=O)N3CCCC3)cc2)CC1 (centres undefined),3
C[C@H](CO)N1C[C@H](C)[C@H](CN(C)Cc2cccc(C(=O)O)c2)OCc2ccccc2-c2c(n(C)c3ccccc23)C1=O,-9
Cc1ccc(S(=O)(=O)N2CCN(C(=O)CN3CCCCC3)C2)cc1,7
CC=Cc1ccc2n(c1=O)C[C@@H]1[C@@H](CO)[C@H](C(=O)N[C@H](C)c3ccccc3)N(C(=O)c3ccccn3)[C@H]21 (mixture of isomers),3[25 µM]
O=C(NC(Cc1ccccc1)C(=O)N1CCc2ccccc2C1)c1ccccc1 (centres undefined),6
CC(C)NC(=O)N1[C@H](CO)[C@H](c2ccc(C#CC3CCCC3)cc2)[C@@H]1C#N,-20
COC(=O)C(CC(C)C)NC(=O)C(N)Cc1ccccc1 (centres undefined),12
O=C(CS(=O)(=O)c1ccc(F)cc1)N1CCN(c2ccccc2)CC1,-22
O=C(c1ccc(-c2nc3ccccc3s2)s1)N1CCOCC1,88*
CCS(=O)(=O)Nc1ccc2c(c1)C(=O)N(C)C[C@H](OC)[C@H](C)CN(CC1CCCCC1)[C@H](C)CO2,-3[25 µM]
CC(=O)N/C(N)=N/c1nc(=O)c2ccccc2s1,-97
OC(CN1CCCCC1)c1ccc(Br)cc1 (centres undefined),2
O=C(/C=C/c1cccc([N+](=O)[O-])c1)OCC(=O)c1ccccc1,-5
C[C@H](CO)N1C[C@H](C)[C@H](CN(C)S(=O)(=O)c2ccc([N+](=O)[O-])cc2)OCc2ccccc2-c2c(n(C)c3ccccc23)C1=O,63*[25 µM]
C[C@H](CO)N1C[C@H](C)[C@@H](CN(C)C(=O)Nc2ccccc2C(F)(F)F)OCc2ccccc2-c2c(n(C)c3ccccc23)C1=O,8[25 µM]
CCCC(NS(=O)(=O)c1ccc(C)cc1)C(=O)O (centres undefined),15
CC1CNCCN1S(=O)(=O)c1cccc2cnccc12 (centres undefined),32*
O=C1C=CC2C3C(=O)N(c4ccccc4)C(=O)C3C1N2Cc1ccccc1 (centres undefined),100*
COc1ccc(-c2coc3c(C(=O)NCC4CC4)cccc23)c(C)c1,13
O=C(NCCCN1CCOCC1)c1cc(-c2ccccc2)nc2ccccc12,1
Cc1cc(C)c2c(N)c(C(=O)NN)sc2n1,-14
CO[C@@H](CN(C)S(=O)(=O)c1ccc(C)cc1)[C@H](C)CN(C(=O)Nc1ccccc1F)[C@H](C)CO,-27[25 µM]
SMILES,CD40 NFkB inh
Cc1noc(C)c1S(=O)(=O)Nc1ccc2c(c1)C(=O)N([C@H](C)CO)C[C@H](C)[C@H](CN(C)C(=O)Nc1cccc3ccccc13)OCCCC[C@@H](C)O2,-10[25 µM]
COc1ccc(/C=N/NC(=O)c2ccn[nH]2)cc1Cn1nc(C)c([N+](=O)[O-])c1C,-35
O=C(Cn1nnc(-c2ccccc2)n1)N1CCN(c2ccc(F)cc2)CC1,6
Cc1ccc(S(=O)(=O)CC#CCOC(=O)c2ccc([N+](=O)[O-])cc2)cc1,89*
O=C(CCNC(=O)c1ccccc1Cl)Nc1nc2ccccc2[nH]1,-11
COc1ccccc1CCC(=O)OCC(=O)NCc1ccc(OC)c(OC)c1,5
COc1ccc(CNC(=O)C[C@H]2CC[C@H](NC(=O)CN(C)C)[C@H](CO)O2)cc1,6[25 µM]
O=C(NCCCN1CCCC1)C1CCC(=O)N1C1CCCCC1 (centres undefined),5
C[C@@H]1CN([C@H](C)CO)C(=O)c2cccc(NC(=O)c3ccc(-c4nccs4)cc3)c2O[C@@H]1CN(C)Cc1ccc(C(=O)Nc2ccccc2N)cc1,-87
O=C(NCCN1CCOCC1)c1cccc(S(=O)(=O)N2CCCC2)c1,2
CCOC(=O)Cc1csc(NC(=O)CC(C)(C)CC(=O)O)n1,5
C[C@H](CO)N1C[C@H](C)[C@H](CN(C)C(=O)c2ccccc2)OCc2cn(nn2)CCCC1=O,2
COC(=O)Nc1nc2ccc(Br)cc2s1,-9
CCN(CC)CCNc1ccnc2cc(Cl)ccc12,-7
CC(C)(C)c1cc(/C=C(\C#N)C(N)=S)cc(C(C)(C)C)c1O,56*[25 µM]
Cc1csc(N=Nc2ccc(N(C)C)cc2)[n+]1[O-],80*
CN(CC[C@@H](Oc1ccc(-c2ccccc2)cc1)c1ccc(F)cc1)CC(=O)O,-8[25 µM]
CCC(=O)N1Cc2cc(C(=O)N3CCCCC3)nc(-c3cccc(-c4cccnc4)c3)c2[C@H]1CCO,1[25 µM]
C[C@@H]1CN([C@@H](C)CO)C(=O)c2c(c3ccccc3n2C)-c2ccccc2CO[C@H]1CN(C)Cc1ccc(C(F)(F)F)cc1,11
CC(=O)OC1CC2(C)C(C(C)=O)CCC2C2CCC3=CC(=O)CCC3(C)C12 (centres undefined),3
O=C(Nc1ccc(F)cc1)N1C[C@@H]2N[C@H](C1)C2c1ccc(-c2ccccc2F)cc1 (some centres undefined),-4
O=c1cc(-c2ccccc2)nc2nc(-c3ccccc3)[nH]n12,-54
COC(=O)c1ccccc1OCCOCCOc1cccc2ccc(C)nc12,8
Cc1csc(NC(=O)c2ccc(N3CCCC3=O)cc2)n1,92*
N#C[C@@H]1N[C@@H](CO)[C@@H]1c1ccc(C2=CCCC2)cc1,-24[25 µM]
CC(=O)Cn1c(CN2CCCC2)nc2ccccc2c1=O,0
Cc1ccc(-c2nn3c(C)nnc3c3ccccc23)cc1S(=O)(=O)NCc1ccccc1,44*
Cc1ccc(S(=O)(=O)NC(CC(=O)NCC2CCCO2)c2ccccc2)cc1 (centres undefined),10
CN(C)C(=O)c1cccc(-c2cccc(-c3nc(C(=O)N4CCCCC4)cc4c3[C@H](CCO)N([S@@](=O)C(C)(C)C)C4)c2)c1,-6[25 µM]
